In PubChem BioAssay (NCATS):
Inconclusive results are not listed. Calls of active or inactive are those of the source. Unless noted, calls come from the whole dose curve; as a rule, active = well fitted curve in either direction with a large enough effect (not every such curve was filed as active); inconclusive = small, poorly fitted or top-dose-only effect, or another doubt; inactive = flat fitted curve, though single readings scatter.

Assays:
[1] = AP1 Signaling Pathway (AID 357); conditions: ME-180 AP-1-bla reporter, EGF-induced, beta-lactamase ratio, 5 h; at 17.2 µM (top of the series) unless noted;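 note: ME-180 reporter cells stimulated with EGF at its EC50 level; % is set by controls: 0 for no effect and ±100 for the full control effect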
In short: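 Cells are seeded overnight, exposed to compound titrations and an EC50 level of EGF for 5 hours at 37 °C, then loaded with CCF4 dye for 2.5 hours. Beta-lactamase activity under the AP-1 element is read as a blue/green ratio.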

[2] = NFAT Signaling Pathway (AID 444); conditions: Jurkat NFAT-bla M1, carbachol, beta-lactamase ratio, 5 h; at 17.2 µM (top of the series) unless noted;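 note: carbachol stimulus at about its EC50 of 1 µM final; % is set by controls: 0 for no effect and ±100 for the full control effect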
In short: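 Read-out: CCF4 FRET ratio (460 nm/530 nm) after 1 h RT dye loading, used for %activity and AC50 from titration series. Cells: Jurkat NFAT-β-lactamase/M1 line, treated with compound plus 1 uM carbachol for 5 h, 37 °C.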

[3] = Stat Signaling Pathway (AID 446); conditions: ME-180 SIE beta-lactamase reporter, IL-6 stimulated, 5 h; at 17.2 µM (top of the series) unless noted;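 note: ME-180 cervical cancer cells given 40 pM IL-6 alongside compound; SIE-controlled beta-lactamase reporter measured as 460/530 nm FRET emission ratio; % is set by controls: 0 for no effect and ±100 for the full control effect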
In short: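 Compound effects on IL-6-induced STAT reporter activity were measured in ME-180 cells. After overnight culture, cells were co-treated with 40 pM IL-6 for 5 hrs before beta-lactamase substrate loading at room temperature.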

[4] = molecular target: Glucocorticoid receptor (Homo sapiens) (UniProt P04150); assay: GR-GFP Redistribution (AID 450;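 active = compounds whose dose series gives a full or clear partial fitted curve of increased nuclear translocation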; note: potency is the fitted concentration of half-maximal effect)
Sequence of Glucocorticoid receptor (Homo sapiens) (P04150 whole entry, looked up, the tested form may be a part): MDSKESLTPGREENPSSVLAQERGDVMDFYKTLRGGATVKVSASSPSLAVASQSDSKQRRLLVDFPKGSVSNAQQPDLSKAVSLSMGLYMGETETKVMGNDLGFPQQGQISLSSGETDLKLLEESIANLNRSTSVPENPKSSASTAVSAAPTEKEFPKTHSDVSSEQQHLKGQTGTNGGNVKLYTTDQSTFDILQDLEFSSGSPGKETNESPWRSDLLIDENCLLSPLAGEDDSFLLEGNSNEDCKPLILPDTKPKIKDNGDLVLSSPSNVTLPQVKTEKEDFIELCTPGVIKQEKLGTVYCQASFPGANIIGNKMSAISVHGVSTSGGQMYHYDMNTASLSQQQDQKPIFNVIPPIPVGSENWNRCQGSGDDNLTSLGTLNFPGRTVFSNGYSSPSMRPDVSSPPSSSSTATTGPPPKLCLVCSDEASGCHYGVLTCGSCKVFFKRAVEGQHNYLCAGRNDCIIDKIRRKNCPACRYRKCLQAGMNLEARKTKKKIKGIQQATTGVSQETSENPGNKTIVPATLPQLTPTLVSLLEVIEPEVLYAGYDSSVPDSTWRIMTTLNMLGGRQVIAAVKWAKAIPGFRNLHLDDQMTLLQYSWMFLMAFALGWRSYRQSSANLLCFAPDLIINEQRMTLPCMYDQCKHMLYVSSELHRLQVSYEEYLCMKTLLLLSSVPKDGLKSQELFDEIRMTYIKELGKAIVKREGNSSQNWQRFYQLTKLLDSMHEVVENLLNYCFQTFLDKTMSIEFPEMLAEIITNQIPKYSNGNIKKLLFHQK

[5] = qHTS Assay for Identification of Small Molecule Agonists for Hypoxia Response Element Signaling Pathway (AID 914; active = well fitted activation curve with a large enough effect in the signal ratio, with a control signal flat, not every such curve was filed as active; the % refers to the signal ratio; note: % of control where 0% means no effect); conditions: ME-180 (cervical carcinoma) HRE-bla reporter, beta-lactamase ratio, CoCl2, 17 h; activation: active compounds read high
In short: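 Cells were plated overnight, pin-dosed with compound in a titration series, co-stimulated with EC50 CoCl2 and incubated 17 hours at 37 degrees Celsius. CCF4 substrate was then loaded, and AC50 values came from the 460nm/530nm ratio.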

[6] = molecular target: Glucocorticoid receptor (Homo sapiens) (UniProt P04150); assay: GR-EFC Redistribution (AID 451; calls by dose curve; note: potency is the fitted concentration of half-maximal effect); conditions: CHO-K1 GR-EFC translocation, beta-gal luminescence, 2 h
In short: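 Translocation of GR-ED fusion to nuclear EA restores b-gal, read by luminescence after 1 h room-temperature detection. Engineered CHO-K1 biosensor cells, 1,000/well, exposed 2 h at 37 C to titrations up to 46 uM final.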

[7] = molecular target: 3',5'-cyclic-AMP phosphodiesterase 4B (Homo sapiens) (UniProt Q07343); assay: qHTS Assay for Inhibitors of PDE-IV (AID 607; active = well fitted activation curve with a large enough effect in the main read-out, with a control signal flat, not every such curve was filed as active; note: % of control where 0% means no effect)
Sequence of 3',5'-cyclic-AMP phosphodiesterase 4B (Homo sapiens) (Q07343 whole entry, looked up): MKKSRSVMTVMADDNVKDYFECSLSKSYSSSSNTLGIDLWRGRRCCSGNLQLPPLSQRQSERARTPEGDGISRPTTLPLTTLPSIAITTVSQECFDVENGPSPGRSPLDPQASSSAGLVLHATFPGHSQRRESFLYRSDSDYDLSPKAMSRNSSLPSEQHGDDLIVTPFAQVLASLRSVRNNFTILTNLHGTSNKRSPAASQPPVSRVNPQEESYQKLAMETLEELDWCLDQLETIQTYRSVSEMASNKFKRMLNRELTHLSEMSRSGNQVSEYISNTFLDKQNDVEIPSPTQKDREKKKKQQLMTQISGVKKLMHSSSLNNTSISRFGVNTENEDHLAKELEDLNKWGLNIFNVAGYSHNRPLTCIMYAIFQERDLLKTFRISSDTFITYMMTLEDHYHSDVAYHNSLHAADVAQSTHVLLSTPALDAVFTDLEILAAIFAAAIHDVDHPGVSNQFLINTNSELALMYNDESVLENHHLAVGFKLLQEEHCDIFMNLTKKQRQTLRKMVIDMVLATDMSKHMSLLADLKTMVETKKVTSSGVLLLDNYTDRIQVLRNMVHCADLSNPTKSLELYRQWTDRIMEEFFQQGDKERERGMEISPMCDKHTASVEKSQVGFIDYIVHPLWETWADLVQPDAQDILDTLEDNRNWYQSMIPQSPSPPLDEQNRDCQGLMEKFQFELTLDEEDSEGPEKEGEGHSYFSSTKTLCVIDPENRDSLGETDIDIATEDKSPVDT
In short: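 ACTOne HEK293 cells carry a modified cAMP-gated CNG channel and express endogenous PDE4; plated 1000 cells/well, compounds up to 22.9 uM final. Membrane-potential dye fluorescence (ex 535/em 590) was read; parental cells received 10 uM forskolin + 100 uM RO 20-1724.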

[8] = molecular target: Guanine nucleotide-binding protein G(i) subunit alpha-1 (Homo sapiens) (UniProt P63096); assay: qHTS Assay for Inhibitors of RGS12 GoLoco Motif Activity (Green Fluorophore) (AID 879; active = well fitted curve in the direction sought with a large enough effect; an effect the other way counts as inactive or inconclusive;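 note: 0% = labeled peptide with Gαi1 and full inhibition = labeled peptide alone without protein; negative values mean loss of peptide binding seen as reduced polarization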)
Sequence of Guanine nucleotide-binding protein G(i) subunit alpha-1 (Homo sapiens) (P63096 whole entry, looked up): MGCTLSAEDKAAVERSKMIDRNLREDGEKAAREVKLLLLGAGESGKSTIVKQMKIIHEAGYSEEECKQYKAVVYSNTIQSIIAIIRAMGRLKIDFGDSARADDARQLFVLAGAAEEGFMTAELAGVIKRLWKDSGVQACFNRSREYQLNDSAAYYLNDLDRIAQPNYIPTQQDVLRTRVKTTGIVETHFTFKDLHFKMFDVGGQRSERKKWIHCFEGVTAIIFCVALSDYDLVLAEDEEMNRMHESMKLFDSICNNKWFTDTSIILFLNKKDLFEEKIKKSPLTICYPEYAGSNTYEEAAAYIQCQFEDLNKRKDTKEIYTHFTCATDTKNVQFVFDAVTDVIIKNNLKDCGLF
In short: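 A drop in FITC polarization marked displacement of the FITC-tagged RGS12 GoLoco peptide (10 nM) from Gαi1 (50 nM). Compounds were incubated 10 min at room temperature in Tris pH 7.5 buffer containing 150 mM NaCl, 0.1 mM GDP and 0.05% NP40; unlabeled peptide titration served as control.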

[9] = molecular target: Cytochrome P450 3A4 (Homo sapiens) (UniProt P08684); assay: qHTS Assay for Activators of Cytochrome P450 3A4 (AID 885; active = well fitted curve in the direction sought with a large enough effect; an effect the other way counts as inactive or inconclusive; note: nearly all actives have a fitted effect of over 65% in size)
Sequence of Cytochrome P450 3A4 (Homo sapiens) (P08684 whole entry, looked up): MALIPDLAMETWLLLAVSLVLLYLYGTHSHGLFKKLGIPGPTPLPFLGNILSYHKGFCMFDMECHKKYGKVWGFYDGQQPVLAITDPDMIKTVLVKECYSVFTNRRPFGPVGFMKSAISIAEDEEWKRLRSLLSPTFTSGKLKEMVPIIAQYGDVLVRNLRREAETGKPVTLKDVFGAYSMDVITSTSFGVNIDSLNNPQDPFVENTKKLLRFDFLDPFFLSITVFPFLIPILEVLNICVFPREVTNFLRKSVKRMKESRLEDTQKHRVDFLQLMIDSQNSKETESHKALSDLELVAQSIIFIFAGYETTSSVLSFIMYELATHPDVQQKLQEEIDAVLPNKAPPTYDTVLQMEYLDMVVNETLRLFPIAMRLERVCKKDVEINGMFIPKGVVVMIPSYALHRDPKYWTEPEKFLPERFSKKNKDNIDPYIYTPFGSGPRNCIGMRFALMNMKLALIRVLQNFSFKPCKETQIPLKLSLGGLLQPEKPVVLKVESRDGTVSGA
In short: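 CYP3A4 activity: Luciferin-PPXE O-dealkylation, 25uM substrate, 200mM KPO4, RT throughout. Read-out is luciferase luminescence; higher values reflect activation.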

[10] = qHTS Assay for Identification of Small Molecule Agonists for Thrombopoietin (TPO) Signaling Pathway (AID 917; active = well fitted curve in the direction sought with a large enough effect; an effect the other way counts as inactive or inconclusive; note: % is set by controls: 0 for no effect and ±100 for the full control effect)
In short: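 Ba/F3 (mouse) + hTPO receptor + GpIIb-promoter luciferase; IL-3 withdrawn overnight; compound + 26 pM TPO (EC50), 24 hrs, 37 C, 5% CO2; Steadylite luminescence, 10 min RT.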

[11] = molecular target: Muscarinic acetylcholine receptor M1 (Rattus norvegicus) (UniProt P08482); assay: qHTS Assay for Antagonists of Acetylcholine Muscarinic M1 Receptor: Measurement of IP-One Response (AID 944; active = well fitted curve in the direction sought with a large enough effect; an effect the other way counts as inactive or inconclusive; note: nearly all actives have a fitted effect of over 75% in size)
Sequence of Muscarinic acetylcholine receptor M1 (Rattus norvegicus) (P08482 whole entry, looked up): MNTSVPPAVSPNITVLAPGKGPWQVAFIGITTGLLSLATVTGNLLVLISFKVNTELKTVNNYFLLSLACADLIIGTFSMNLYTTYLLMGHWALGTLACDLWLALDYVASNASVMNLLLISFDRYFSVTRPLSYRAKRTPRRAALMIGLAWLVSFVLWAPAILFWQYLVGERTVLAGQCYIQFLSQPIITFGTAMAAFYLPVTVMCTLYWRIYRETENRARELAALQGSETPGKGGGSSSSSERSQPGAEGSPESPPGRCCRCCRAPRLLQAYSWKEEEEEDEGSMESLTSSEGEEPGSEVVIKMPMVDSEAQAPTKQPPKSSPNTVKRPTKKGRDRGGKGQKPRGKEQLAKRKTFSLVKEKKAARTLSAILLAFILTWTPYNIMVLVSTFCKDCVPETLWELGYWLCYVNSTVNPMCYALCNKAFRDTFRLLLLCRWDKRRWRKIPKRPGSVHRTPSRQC
In short: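 IP1 accumulation measured via TR-FRET between d2-IP1 and Eu-cryptate anti-IP1 antibody after carbachol (200 nM, EC80) stimulation for 30 min; rat M1-transfected CHO cells received compound 10 min before agonist.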

[12] = molecular target: Pyruvate kinase (Leishmania mexicana) (UniProt Q27686); assay: qHTS Validation Assay for Inhibitors of Leishmania Mexicana Pyruvate Kinase (AID 945; active = well fitted curve in the direction sought with a large enough effect; an effect the other way counts as inactive or inconclusive;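 note: 0% = DMSO only neutral control wells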)
Sequence of Pyruvate kinase (Leishmania mexicana) (Q27686 2-499 E452W): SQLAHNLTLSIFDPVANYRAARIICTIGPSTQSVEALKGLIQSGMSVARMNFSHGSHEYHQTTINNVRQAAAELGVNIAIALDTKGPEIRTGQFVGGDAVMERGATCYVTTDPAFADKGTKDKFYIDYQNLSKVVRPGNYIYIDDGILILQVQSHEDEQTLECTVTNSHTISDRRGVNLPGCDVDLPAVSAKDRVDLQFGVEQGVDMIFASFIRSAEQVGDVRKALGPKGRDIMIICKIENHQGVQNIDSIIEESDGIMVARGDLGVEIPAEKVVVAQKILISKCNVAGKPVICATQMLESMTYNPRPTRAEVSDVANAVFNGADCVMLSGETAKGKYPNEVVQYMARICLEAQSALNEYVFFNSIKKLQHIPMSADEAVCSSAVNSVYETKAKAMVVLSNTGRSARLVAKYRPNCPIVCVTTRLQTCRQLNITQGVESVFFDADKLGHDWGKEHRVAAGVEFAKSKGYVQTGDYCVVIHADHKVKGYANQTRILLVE
In short: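 The enzyme is a highly purified E451W mutant of LmPYK used at 0.2 nM. It converts 0.5 mM PEP and 0.1 mM ADP over 1 h at room temperature; product ATP is quantified by luciferase luminescence relative to DMSO controls.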

[13] = molecular target: Pyruvate kinase PKM (Homo sapiens) (UniProt P14618); assay: qHTS Assay for Activators of Human Muscle Pyruvate Kinase (AID 954; active = well fitted curve in the direction sought with a large enough effect, not every such curve was filed as active;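 note: 0% = uninhibited enzyme and -100% = no enzyme or full thiadiazolimine inhibition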)
Sequence of Pyruvate kinase PKM (Homo sapiens) (P14618 whole entry, looked up): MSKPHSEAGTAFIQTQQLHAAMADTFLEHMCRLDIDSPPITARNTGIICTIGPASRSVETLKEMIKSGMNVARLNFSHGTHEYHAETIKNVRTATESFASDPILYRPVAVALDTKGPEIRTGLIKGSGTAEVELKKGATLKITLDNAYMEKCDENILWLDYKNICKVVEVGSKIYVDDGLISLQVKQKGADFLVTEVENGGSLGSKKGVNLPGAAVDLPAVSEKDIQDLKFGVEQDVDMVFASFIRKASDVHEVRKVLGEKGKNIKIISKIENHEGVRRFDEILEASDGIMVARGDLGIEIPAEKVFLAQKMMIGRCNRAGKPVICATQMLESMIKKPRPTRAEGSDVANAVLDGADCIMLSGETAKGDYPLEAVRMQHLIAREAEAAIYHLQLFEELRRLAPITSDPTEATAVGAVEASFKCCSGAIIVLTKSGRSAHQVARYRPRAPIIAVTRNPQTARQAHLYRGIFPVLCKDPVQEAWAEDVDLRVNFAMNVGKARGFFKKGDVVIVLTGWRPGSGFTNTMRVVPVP
In short: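 A coupled luminescent readout tracked ATP made from ADP by purified PKM2. Final conditions included 0.1 nM enzyme, PEP and ADP at 0.5 and 0.1 mM, pH 7.2 imidazole buffer with BSA, and a one-hour room-temperature reaction.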

[14] = molecular target: Alpha-galactosidase A (Homo sapiens) (UniProt P06280); assay: Counterscreen for Glucocerebrosidase Inhibitors: qHTS Assay for Human alpha-Galactosidase at pH 4.5 (AID 992; active = well fitted curve in the direction sought with a large enough effect; an effect the other way counts as inactive or inconclusive; note: 0% is about no effect)
Sequence of Alpha-galactosidase A (Homo sapiens) (P06280 whole entry, looked up): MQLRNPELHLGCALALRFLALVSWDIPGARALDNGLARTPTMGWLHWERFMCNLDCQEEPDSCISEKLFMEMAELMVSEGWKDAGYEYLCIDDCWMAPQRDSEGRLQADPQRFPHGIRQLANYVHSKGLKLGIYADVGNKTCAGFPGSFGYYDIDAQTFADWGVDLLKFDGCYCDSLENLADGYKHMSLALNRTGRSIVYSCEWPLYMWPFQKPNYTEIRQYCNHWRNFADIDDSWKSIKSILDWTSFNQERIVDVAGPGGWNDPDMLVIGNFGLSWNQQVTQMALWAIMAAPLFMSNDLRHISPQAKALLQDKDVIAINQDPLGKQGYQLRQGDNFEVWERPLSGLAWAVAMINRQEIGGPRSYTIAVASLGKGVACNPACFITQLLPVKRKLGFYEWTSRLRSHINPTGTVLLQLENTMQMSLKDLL
In short: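 Citrate buffer pH 4.5, Tween-20 0.005%. Enzyme 2 nM, substrate 80 uM, 20 min RT. Stop pH 10. Fluorescence Ex 365/Em 440. AC50 by Hill fit.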

[15] = molecular target: alpha-glucosidase (Oryza sativa, rice) (UniProt Q653V4); assay: Counterscreen for Glucocerebrosidase Inhibitors: qHTS Assay for Rice alpha-Glucosidase at pH 5.0 (AID 997; active = well fitted curve in the direction sought with a large enough effect; an effect the other way counts as inactive or inconclusive;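 note: 0% = full activity with enzyme and -100% = basal without enzyme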)
In short: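 Endpoint fluorogenic assay at pH 5.0: compounds (0.7 nM to 77 uM) titrated against 4 nM rice enzyme and 400 uM 4-MU-alpha-glucoside for 20 min at room temperature; NaOH/glycine stop, read ex 365/em 440 nm, Hill-fitted AC50.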

[16] = molecular target: Cytochrome P450 2D6 (Homo sapiens) (UniProt P10635); assay: qHTS Assay for Inhibitors and Substrates of Cytochrome P450 2D6 (AID 891; active = well fitted curve in the direction sought with a large enough effect; an effect the other way counts as inactive or inconclusive; note: potency is the fitted concentration of half-maximal effect; nearly all actives have a fitted effect of over 60% in size)
Sequence of Cytochrome P450 2D6 (Homo sapiens) (P10635 whole entry, looked up): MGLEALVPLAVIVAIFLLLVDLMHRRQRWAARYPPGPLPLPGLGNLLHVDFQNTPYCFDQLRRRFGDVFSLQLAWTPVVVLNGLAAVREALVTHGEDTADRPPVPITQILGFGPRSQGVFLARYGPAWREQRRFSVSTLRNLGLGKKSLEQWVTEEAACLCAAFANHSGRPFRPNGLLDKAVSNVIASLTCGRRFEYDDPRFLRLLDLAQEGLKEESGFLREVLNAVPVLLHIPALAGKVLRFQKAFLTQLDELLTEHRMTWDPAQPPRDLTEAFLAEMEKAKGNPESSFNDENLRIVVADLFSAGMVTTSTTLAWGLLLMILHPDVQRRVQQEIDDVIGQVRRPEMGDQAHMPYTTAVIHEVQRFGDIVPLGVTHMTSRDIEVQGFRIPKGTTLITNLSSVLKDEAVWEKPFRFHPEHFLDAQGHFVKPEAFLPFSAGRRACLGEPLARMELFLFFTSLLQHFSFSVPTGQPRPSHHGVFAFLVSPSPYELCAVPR
In short: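 Luminescent read-out of luciferin formed by 5 nM human CYP2D6 demethylating 30 uM Luciferin-ME EGE (Km level) over 60 min at room temperature after NADPH regeneration addition. Data normalized to full inhibition by 1.43 uM quinidine.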

[17] = qHTS Assay for Identification of Small Molecule Antagonists for NFkB Signaling Pathway (AID 895; active = well fitted inhibition curve with a large enough effect in the signal ratio, with a control signal flat, not every such curve was filed as active; the % refers to the signal ratio; note: % is set by controls: 0 for no effect and ±100 for the full control effect)
In short: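 Beta-lactamase reporter read-out (460 and 530 nm emission ratio, 405 nm excitation, 2 hrs substrate loading RT) after 5 hr stimulation with 10 pM TNF alpha in compound-treated NFkB-bla ME-180 cells in low-serum medium.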

CNc1ccccc1-c1nc2ccccc2n(C)c1=O
inactive: activity change, negative = inhibition [1] 11.2% | activity change, negative = inhibition [2] -2.49% | activity, negative = inhibition [3] 12% | Potency [4] > 20.6 µM | activation [5] -4.3%

CSc1cc(C)nc(N(C)C(C)=O)n1
inactive: activity change, negative = inhibition [1] 16.9% | activity change, negative = inhibition [2] -4.07% | activity, negative = inhibition [3] -0.18% | Potency [4] > 20.6 µM | activation [5] 14.1%

NC(=S)c1ccc[n+]([C@@H]2O[C@@H](COP(=O)([O-])OP(=O)(O)OC[C@@H]3O[C@@H](n4cnc5c(N)ncnc54)[C@@H](OP(=O)(O)O)[C@H]3O)[C@@H](O)[C@H]2O)c1
inactive: activity change, negative = inhibition [1] 5.32% [at 38 µM] | activity change, negative = inhibition [2] -7.28% [at 38 µM] | activity, negative = inhibition [3] 1.28% [at 38 µM] | Potency [4] > 46 µM | Potency [6] > 46 µM | Potency [7] | outcome [8] | Potency [9] | Potency [10] | Potency [11] | Potency [12] | outcome [13] | outcome [14] | outcome [15]

CC1(C)Cc2nc(NCCN3CCOCC3)c(C#N)cc2CO1
inactive: activity change, negative = inhibition [1] 7.57% | activity change, negative = inhibition [2] 7.63% | activity, negative = inhibition [3] 11% | Potency [4] > 20.6 µM | activation [5] 3.3%

CC(C)NC(=O)N1CCOCCOCCN(C(=O)NC(C)C)CCOCCOCC1
inactive: activity change, negative = inhibition [1] 8.52% | activity change, negative = inhibition [2] 0.977% | activity, negative = inhibition [3] 0.97% | Potency [4] > 20.6 µM | activation [5] 3.05%

CCOC(=O)C(CC(=O)O)N1CCCCC1 (centres undefined)
inactive: activity change, negative = inhibition [1] 4.69% | activity change, negative = inhibition [2] 10.9% | activity, negative = inhibition [3] 3.36% | Potency [4] > 20.6 µM | activation [5] 11.2%

CCCN1C[C@@H](CSC)C[C@H]2c3cccc4[nH]cc(c34)C[C@@H]21
inactive: activity change, negative = inhibition [1] 10.4% [at 38 µM] | activity change, negative = inhibition [2] -24.1% [at 38 µM] | activity, negative = inhibition [3] -10.6% [at 38 µM] | Potency [4] > 46 µM | Potency [6] > 46 µM | Potency [7] | outcome [8] | Potency [9] | Potency [17] | Potency [10] | Potency [12] | outcome [13] | outcome [14] | outcome [15]
active: Potency [16] 0.1 µM

O=C(NC1CCCCC1)Nn1c(-c2ccccc2)nc2ccccc2c1=O
inactive: activity change, negative = inhibition [1] -2.78% | activity change, negative = inhibition [2] -2.06% | activity, negative = inhibition [3] 13.2% | Potency [4] > 20.6 µM | activation [5] 1.48%

CCOc1ccc(NC(=O)c2nn(C)cc2Br)cc1
inactive: activity change, negative = inhibition [1] 1.01% | activity change, negative = inhibition [2] 4.54% | activity, negative = inhibition [3] 3.62% | Potency [4] > 20.6 µM | activation [5] 5.55%

CSc1ccccc1NC(=O)c1c(Br)cnn1C
inactive: activity change, negative = inhibition [1] -8.39% | activity change, negative = inhibition [2] -10.8% | activity, negative = inhibition [3] 1.88% | Potency [4] > 20.6 µM | activation [5] 27.6%

COc1ccc(C2C(C#N)=C(N)Oc3n[nH]c(C)c32)cc1CSc1ccccn1 (centres undefined)
inactive: activity change, negative = inhibition [1] -15.2% | activity change, negative = inhibition [2] 13.4% | activity, negative = inhibition [3] -27.9% | Potency [4] > 20.6 µM | activation [5] -21.4%

CCOc1cccc(N2C(=O)CC(N(CCc3ccc(OC)c(OC)c3)C(=O)CC)C2=O)c1 (centres undefined)
inactive: activity change, negative = inhibition [1] -28.7% | activity change, negative = inhibition [2] 0.637% | activity, negative = inhibition [3] 3.67% | Potency [4] > 20.6 µM | activation [5] 11%

CCOc1ccc(/C(O)=C2/C(=O)C(=O)N(CCN(C)C)C2c2ccccc2)cc1Cl (centres undefined)
inactive: activity change, negative = inhibition [1] 8.45% | activity change, negative = inhibition [2] 1.62% | activity, negative = inhibition [3] 7.84% | Potency [4] > 20.6 µM | activation [5] 2.13%

COc1ccc(C(=O)Cn2c(Br)nc3c2c(=O)n(C)c(=O)n3C)cc1OC
inactive: activity change, negative = inhibition [1] 7.09% | activity change, negative = inhibition [2] 25.7% | activity, negative = inhibition [3] 0.59% | Potency [4] > 20.6 µM | activation [5] 8.03%

O=C(C1CCCCC1)N1CCCn2c1nc1ccccc12
inactive: activity change, negative = inhibition [1] 8.92% | activity change, negative = inhibition [2] -19.9% | activity, negative = inhibition [3] 4.38% | Potency [4] > 20.6 µM | activation [5] 6.44%

Cc1ccc(OCc2nnc(NC(=O)c3ccco3)s2)c(C)c1
inactive: activity change, negative = inhibition [1] -4.34% | activity change, negative = inhibition [2] 11.7% | activity, negative = inhibition [3] -14.8% | Potency [4] > 20.6 µM | activation [5] -11.9%

CCCCOC(=O)Nc1ccc(S(=O)(=O)Nc2nc(C)cc(C)n2)cc1
inactive: activity change, negative = inhibition [1] -5.25% | activity change, negative = inhibition [2] -8.58% | activity, negative = inhibition [3] -5.4% | Potency [4] > 20.6 µM | activation [5] -6.31%

COc1ccc2c(C)nc(Nc3nc(C)cc(C)n3)nc2c1
inactive: activity change, negative = inhibition [1] -4.83% | activity change, negative = inhibition [2] -4.96% | activity, negative = inhibition [3] 7.03% | Potency [4] > 20.6 µM | activation [5] -6.59%

O=C1c2ccccc2C(=O)N1CC1c2ccccc2CCN1C(=O)N1CCOCC1 (centres undefined)
inactive: activity change, negative = inhibition [1] -3.7% | activity change, negative = inhibition [2] -0.0702% | activity, negative = inhibition [3] 1.92% | Potency [4] > 20.6 µM | activation [5] 4.7%
